From PubChem BioAssay (NCATS)
Inconclusive results are not listed. Active and inactive are the calls of the source. Calls follow the shape of the dose curve; as a rule, active = well fitted curve in the direction sought with a large enough effect; inconclusive = small, poorly fitted or top-dose-only effect, or another doubt; inactive = no such curve, though single readings can be large; an effect the other way counts as inactive or inconclusive.

Legend:
[1] = qHTS of pediatric cancer cell lines to identify multiple opportunities for drug repurposing: Primary screen for TC32 cells (AID 1347089); also: nearly all actives have a fitted effect of over 60% in size
How it was run: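 TC32 cells, 500-1,000/well in growth medium, compound-treated 48 h at 37 °C; viability from CellTiter-Glo luminescence. Primary screen: MIPE 11-point (0.78 nM–46 µM final), NPC 8-point (0.59 nM–46 µM final); confirmatory at 11-point dilutions.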

[2] = qHTS of pediatric cancer cell lines to identify multiple opportunities for drug repurposing: Primary screen for DAOY cells (AID 1347090); also: nearly all actives have a fitted effect of over 55% in size; also: potency is read from the fitted curve at half-maximal effect
How it was run: (§1)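 Cell viability, CellTiter-Glo luminescence; 500-1,000 cells/well, 8- or 11-point titration, 48 h compound exposure at 37 degrees C, 5% CO2. Controls: DMSO neutral, bortezomib 2.3 µM final as positive.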

[3] = qHTS of pediatric cancer cell lines to identify multiple opportunities for drug repurposing: Primary screen for A673 cells (AID 1347092); also: nearly all actives have a fitted effect of over 45% in size; also: potency is read from the fitted curve at half-maximal effect
How it was run: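 A673 cells (500-1,000 cells/well) were treated 48 hours at 37 degrees C with compounds at 11-point (0.78 nM to 46 µM) or 8-point (0.59 nM to 46 µM) dilutions. Viability read by CellTiter-Glo luminescence; concentration-response curves fitted.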

[4] = qHTS of pediatric cancer cell lines to identify multiple opportunities for drug repurposing: Primary screen for BT-37 cells (AID 1347094); also: potency is read from the fitted curve at half-maximal effect
How it was run: (§2)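 Phenotypic viability qHTS, 48 h compound exposure, CellTiter-Glo luminescence read-out; multi-concentration dosing so that potency and efficacy derive directly from the primary screen's curves.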

[5] = qHTS of pediatric cancer cell lines to identify multiple opportunities for drug repurposing: Primary screen for NB-EBc1 cells (AID 1347095); also: potency is read from the fitted curve at half-maximal effect
How it was run: as §2

[6] = qHTS of pediatric cancer cell lines to identify multiple opportunities for drug repurposing: Primary screen for U-2 OS cells (AID 1347096); also: nearly all actives have a fitted effect of over 50% in size
How it was run: (§3)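 Cells (500-1,000/well) rested 5 h, then received compounds for 48 h; metabolically active cells were measured by CellTiter-Glo luminescence. Final concentrations spanned up to 46 µM (MIPE, 11-point) or 0.59 nM-46 µM (NPC, 8-point) in primary screens, 11-point in follow-ups.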

[7] = qHTS of pediatric cancer cell lines to identify multiple opportunities for drug repurposing: Primary screen for SK-N-SH cells (AID 1347098); also: nearly all actives have a fitted effect of over 65% in size; also: potency is read from the fitted curve at half-maximal effect
How it was run: as §3

[8] = qHTS of pediatric cancer cell lines to identify multiple opportunities for drug repurposing: Primary screen for NB1643 cells (AID 1347099); also: nearly all actives have a fitted effect of over 50% in size; also: potency is read from the fitted curve at half-maximal effect
How it was run: as §2

[9] = qHTS of pediatric cancer cell lines to identify multiple opportunities for drug repurposing: Primary screen for LAN-5 cells (AID 1347100); also: potency is read from the fitted curve at half-maximal effect
How it was run: as §3

[10] = qHTS of pediatric cancer cell lines to identify multiple opportunities for drug repurposing: Primary screen for Rh18 cells (AID 1347102); also: nearly all actives have a fitted effect of over 65% in size; also: potency is read from the fitted curve at half-maximal effect
How it was run: as §3

[11] = qHTS of pediatric cancer cell lines to identify multiple opportunities for drug repurposing: Primary screen for OHS-50 cells (AID 1347103); also: nearly all actives have a fitted effect of over 40% in size; also: potency is read from the fitted curve at half-maximal effect
How it was run: as §3

[12] = qHTS of pediatric cancer cell lines to identify multiple opportunities for drug repurposing: Primary screen for control Hh wild type fibroblast cells (AID 1347106);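 also: series mostly up to about 46 µM; a drop in luminescence marks cytotoxicity and a rise apparent proliferation; nearly all actives have a fitted effect of over 55% in size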
How it was run: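 Viability after 48 h compound treatment at 37C, 500-1,000 cells/well, read as ATP luminescence with CellTiter-Glo. Primary screens used 11-point (MIPE, 0.78 nM-46 µM) or 8-point (NPC, 0.59 nM-46 µM) final concentrations; follow-up screens used 11-point dilutions.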

[13] = qHTS of pediatric cancer cell lines to identify multiple opportunities for drug repurposing: Primary screen for Rh30 cells (AID 1347107); also: series mostly up to about 46 µM; nearly all actives have a fitted effect of over 75% in size
How it was run: as §3

[14] = qHTS of pediatric cancer cell lines to identify multiple opportunities for drug repurposing: Primary screen for Rh41 cells (AID 1347108); also: nearly all actives have a fitted effect of over 70% in size; also: potency is read from the fitted curve at half-maximal effect
How it was run: as §2

[15] = qHTS of pediatric cancer cell lines to identify multiple opportunities for drug repurposing: Primary screen for BT-12 cells (AID 1347101); also: nearly all actives have a fitted effect of over 25% in size; also: potency is read from the fitted curve at half-maximal effect
How it was run: as §3

[16] = qHTS of pediatric cancer cell lines to identify multiple opportunities for drug repurposing: Primary screen for RD cells (AID 1347104); also: nearly all actives have a fitted effect of over 55% in size; also: potency is read from the fitted curve at half-maximal effect
How it was run: as §2

[17] = qHTS of pediatric cancer cell lines to identify multiple opportunities for drug repurposing: Primary screen for SK-N-MC cells (AID 1347093); also: potency is read from the fitted curve at half-maximal effect
How it was run: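 Metabolically active cells were quantified by ATP-dependent luminescence (CellTiter-Glo, 15 min at room temperature) following 48 h treatment. Cells had been plated at 500-1,000 per well and settled for 5 h beforehand.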

[18] = qHTS of pediatric cancer cell lines to identify multiple opportunities for drug repurposing: Primary screen for Saos-2 cells (AID 1347097); also: nearly all actives have a fitted effect of over 40% in size; also: potency is read from the fitted curve at half-maximal effect
How it was run: as §2

[19] = qHTS of pediatric cancer cell lines to identify multiple opportunities for drug repurposing: Primary screen for MG 63 (6-TG R) cells (AID 1347105); also: nearly all actives have a fitted effect of over 50% in size
How it was run: as §2

[20] = qHTS of pediatric cancer cell lines to identify multiple opportunities for drug repurposing: Primary screen for SJ-GBM2 cells (AID 1347091); also: potency is read from the fitted curve at half-maximal effect
How it was run: as §1

Measured: Potency

C[C@@H]1CC[C@H]2[C@@H](C)C(=O)O[C@@H]3O[C@@]4(C)CC[C@@H]1[C@]32OO4
not listed: [15] | [16] | [17] | [18] | [19] | [20]
inactive: all other assays above

O=C(N[C@@H]1N=C(c2ccccc2F)c2cccc3c2N(CC3)C1=O)c1cc2ccccc2[nH]1
not listed: [2] | [3] | [7] | [17] | [18] | [19] | [20]
inactive: all other assays above

CC[C@]1(O)CC[C@H]2[C@@H]3CCC4=CCCC[C@@H]4[C@H]3CC[C@@]21C
inactive: [4] | [6] | [8] | [9] | [16] | [12] | [13] | [14]

Clc1ccc(CSC(Cn2ccnc2)c2ccc(Cl)cc2Cl)cc1 (configuration not stated)
inactive: [12]
active: [3] 26.6 µM | [17] 33.5 µM | [7] 34.4 µM | [11] 27.6 µM | [16] 23.7 µM

C[C@H](CN1CCOCC1)C(C(=O)N1CCCC1)(c1ccccc1)c1ccccc1
active: [11] 43.4 µM | [14] 46.9 µM
inactive: [1] | [2] | [5] | [6] | [12]

N#Cc1nn(-c2c(Cl)cc(C(F)(F)F)cc2Cl)c(N)c1S(=O)C(F)(F)F (configuration not stated)
active: [15] 12.3 µM | [11] 24.6 µM
inactive: [1] | [3] | [4] | [6] | [8] | [10] | [12] | [13]

CN1CCC(N(Cc2ccccc2)c2ccccc2)CC1
not listed: [7] | [8] | [11] | [16] | [17] | [18] | [19] | [20]
inactive: all other assays above

CN1[C@@H]2CC[C@H]1CC(OC(=O)c1cc(Cl)cc(Cl)c1)C2 (some centres not stated)
inactive: [1] | [5] | [6] | [15] | [10] | [19] | [12] | [13] | [14]
active: [17] 0.001 µM | [18] 75 µM | [8] 0.001 µM

COc1ccc2c(C(=O)c3ccc(Cl)cc3)c(C)n(CC(=O)O)c2c1
active: [2] 21.1 µM | [17] 8.41 µM
not listed: [1] | [3] | [5] | [14] | [18] | [19] | [20]
inactive: all other assays above

COc1ccc2c3c1O[C@H]1[C@@H](O)C=C[C@H]4[C@@H](C2)N(C)CC[C@@]341
inactive: [12] | [13]
active: [3] 23.8 µM | [17] 33.7 µM | [7] 17.4 µM | [8] 23.8 µM | [9] 33.7 µM | [11] 44 µM | [16] 47.6 µM

CCCCCCCCC(=O)NCc1ccc(O)c(OC)c1
active: [20] 0.001 µM | [17] 0.001 µM | [4] 0.001 µM | [5] 0.001 µM | [7] 0.0014 µM | [9] 0.001 µM | [11] 0.001 µM
not listed: [2] | [3] | [8] | [18] | [19]
inactive: all other assays above

CC(=O)OC1(c2ccccc2)CCN(CCc2ccccc2)CC1
inactive: [1] | [2] | [6] | [12]
active: [11] 32.4 µM | [16] 62.3 µM | [14] 49.5 µM

CCCCCCCCCCCC[N+](C)(C)CCOc1ccccc1
inactive: [12]
active: [2] 26.6 µM | [17] 6.68 µM | [4] 30.9 µM | [18] 13.3 µM | [7] 13.7 µM | [9] 23.7 µM | [15] 24.6 µM | [10] 8.41 µM | [11] 4.9 µM | [16] 23.7 µM | [14] 16.8 µM

CNC(=O)Oc1cccc2ccccc12
not listed: [1] | [19]
inactive: all other assays above

CC(CC(C#N)(c1ccccc1)c1ccccc1)N(C)C (configuration not stated)
active: [11] 28.2 µM | [16] 54.5 µM
not listed: [4] | [7] | [15] | [17] | [18] | [19] | [20]
inactive: all other assays above

Clc1ccc(C(OCCN2CCCCC2)c2ccccc2)cc1 (configuration not stated)
inactive: [1] | [2] | [6] | [18] | [8] | [9] | [10] | [19] | [12] | [13]
active: [11] 19.5 µM

C#C[C@]1(O)CC[C@H]2[C@@H]3CCC4=CC(=O)CCC4=C3C=C[C@@]21CC
inactive: [1] | [20] | [5] | [6] | [18] | [9] | [19] | [12]

C[C@]12C=CC(=O)C=C1CC[C@@H]1[C@@H]2CC[C@@]2(C)[C@H]1CC[C@]2(C)O
not listed: [3] | [5] | [8] | [11] | [17] | [18] | [20]
inactive: all other assays above

CN1C(=O)[C@@H](NC(=O)c2cc3ccccc3[nH]2)N=C(c2ccccc2)c2ccccc21
active: [3] 6.68 µM | [18] 10.6 µM
not listed: [2] | [9] | [14] | [16] | [17] | [20]
inactive: all other assays above

CN(C)CCc1c[nH]c2ccc(O)cc12
not listed: [1] | [2] | [3] | [14] | [16] | [17] | [18] | [19]
inactive: all other assays above
